FAK blocker = inhibitors of human focal adhesion kinase | biochemical FAK kinase activity assay | inhibition, %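 (tested at 7 µM)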 | 0.84% of 97,000 active | AID 727; in the data active = inhibition above about 19%;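 also: 0% = DMSO and 100% = reference compound high control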
ERa SRC1 inh = ER-alpha (human) coactivator binding inhibition; P03372; TR-FRET ER-alpha LBD / SRC-1 peptide, estradiol-bound; inhibition, % at 25.6 µM; 1.7% of 86,000 active; in the data active = inhibition above about 50%;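 also: 0% = receptor plus peptide control and 100% = peptide only without receptor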
Smad3 FoxH1 inh = Smad3 (human) transcription factor binding inhibition. P84022. TR-FRET Smad3/Dy647-FoxH1 peptide binding, europium anti-His. inhibition, % at 25 µM. 0.29% of 88,000 active;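 active = compounds that reduce the energy-transfer binding signal between the protein and its labelled peptide by more than half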;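 also: 0% = Smad3 plus labelled peptide maximal FRET and 100% = peptide-only background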
ERa SRC1 pot = enhances coactivator binding to human estrogen receptor alpha | P03372 | TR-FRET ERalpha-LBD/SRC-Cy5 coactivator binding, 2 h; 100 = basal binding, no effect | coactivator binding (% of control), % at 25.6 µM | 1.3% of 86,000 active; in the data active = activity above about 200%;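 also: binding measured in presence of low estradiol as agonist stimulus; 0% = peptide alone without receptor and 100% = receptor with peptide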
ERb coact inh = blocks coactivator binding to human estrogen receptor beta | TR-FRET ER-beta LBD / SRC1-Cy5 peptide binding; receptor agonist-loaded with 1 µM estradiol | Q92731 | AID 633 | inhibition, % at 25.6 µM | 1.3% of 86,000 active;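 active = compounds whose percent inhibition of the receptor-coactivator binding signal exceeds about 50% in the single-dose screen, limit read from the data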;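 also: 0% = receptor plus peptide wells without compound and 100% = peptide-only wells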
Target sequence (Q92731 whole entry, looked up, the tested form may be a part): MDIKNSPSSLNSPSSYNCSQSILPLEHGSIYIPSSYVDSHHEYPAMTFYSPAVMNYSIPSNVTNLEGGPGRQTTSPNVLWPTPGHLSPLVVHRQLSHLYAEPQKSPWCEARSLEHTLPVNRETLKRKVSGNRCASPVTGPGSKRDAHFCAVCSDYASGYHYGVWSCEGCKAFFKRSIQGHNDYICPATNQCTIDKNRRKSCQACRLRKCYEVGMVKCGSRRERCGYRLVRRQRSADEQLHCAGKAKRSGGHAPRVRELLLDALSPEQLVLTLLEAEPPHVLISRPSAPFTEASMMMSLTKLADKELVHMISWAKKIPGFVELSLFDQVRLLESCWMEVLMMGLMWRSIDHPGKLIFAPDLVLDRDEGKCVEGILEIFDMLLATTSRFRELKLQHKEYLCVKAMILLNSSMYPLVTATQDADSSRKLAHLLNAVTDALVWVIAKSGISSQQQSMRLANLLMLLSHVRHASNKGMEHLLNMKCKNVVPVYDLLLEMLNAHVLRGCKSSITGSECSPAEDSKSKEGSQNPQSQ
* marks the source's active call; other numbers are inactive results; . = no result given; [ ] = dose if it differs, or a comment. In the library only some 3.3% were active in any assay of this set; here they are far more common.

SMILES | FAK blocker | ERa SRC1 inh | Smad3 FoxH1 inh | ERa SRC1 pot | ERb coact inh
COc1ccc(-c2nc(Cn3c(SCc4cccc(F)c4)nc4ccncc43)c(C)o2)cc1OC | . | 9 | 8 | 237* | 36
O=C(CCc1ccccc1)Nc1nnc(-c2cccs2)o1 | 2 | 0 | 1 | 97 | 70*
Cc1ccc(S(=O)(=O)NNC(=O)c2cc3cc4ccccc4nc3s2)cc1 | 8 | . | . | . | .
CCOC(=O)c1c(NS(=O)(=O)c2ccc(Br)cc2)sc2c1CCC2 | 5 | 61*[fluorescence artefact?] | 5 | 42 | 56*
CC1(C)[C@@H]2CC[C@@]1(CC(=O)O)[C@@H](Cl)C2 | . | . | -6 | . | .
Cc1ccc(S(=O)(=O)N2CCN(C(=O)CN3CCOCC3)C2c2ccccc2)cc1 (stereo not given) | 1 | -3 | 2 | 112 | -7
Cc1ccc2nc(-c3cccc(N)c3)oc2c1 | 2 | 0 | 9 | 88 | -1
COC(=O)CSC1=NS(=O)(=O)c2ccccc21 | -3 | 26 | 4 | 69 | -5
Cn1c(=O)[nH]c(=O)c2c1nc(N1CCCC1)n2CCSc1nc2ccccc2[nH]1 | 1 | . | . | . | .
N=C1C(c2ccccc2)=C(O)C2CCc3ccccc3N12 (stereo not given) | . | 58*[fluorescence artefact?] | 11 | 73 | 21
O=C(O)[C@H](Cc1cc(I)c(O)c(I)c1)C1CCCCC1 | . | . | 11 | . | .
CCOC(=O)c1c(NC(=O)CSc2nnc(C)s2)sc2c1CCN(C)C2 | 19 | 85*[fluorescence artefact?] | 5 | 92 | 48
COc1ccc2c(c1)c(=O)oc1cc(OCC(=O)NC3CCCCC3)ccc12 | 12 | 71* | -49 | 157 | 72*
CC(=O)Nc1nonc1-c1nc2ccccc2n1N(C(C)=O)C(C)=O | 9 | 86*[fluorescence artefact?] | 11 | 22 | 76*
Cc1ccc(NC(=O)CSCC(=O)N2c3ccccc3CCc3ccccc32)cc1 | 2 | . | . | . | .
CC(CO)(CO)N=Cc1cc(I)cc(I)c1O | . | . | -6 | . | .
CCn1c(SCC(=O)Nc2ccccc2OC)nnc1-c1cnccn1 | -3 | 14 | 2 | 116 | 4
COc1cc(C)cc(OC)c1/C=C/C(=O)O | . | . | 9 | . | .
CN(C)S(=O)(=O)c1nc(Cl)c2[nH]cnc2n1 | . | . | 16 | . | .
CN(C)Cc1ccc(C(C)(C)C)cc1-c1cc(C(C)(C)C)ccc1CN(C)C | . | . | -1 | . | .
C=CCn1c(SCc2cc(=O)n3ccsc3n2)nc2sc(C)c(C)c2c1=O | . | 57*[fluorescence artefact?] | -2 | 72 | 33
COc1cccc(-n2nc(-c3ccnn3-c3ccc(F)cc3)c(=O)n(C)c2=O)c1 | -1 | 2 | -13 | 104 | 74*
COCCOC(=O)c1[nH]c2c(c1C)C(=O)CC(c1ccccc1)C2 (stereo not given) | 1 | -4 | 6 | 82 | 8
CCOC(=O)/C(C#N)=C1/SC(CC)C(=O)N1c1ccc(Br)cc1 (stereo not given) | 2 | -4 | 2 | 98 | -2
CCN(CC)c1ccc2cc(C(=O)Nc3cccnc3N3CCOCC3)c(=O)oc2c1 | . | -10 | 8 | 116 | -6
SMILES | FAK blocker | ERa SRC1 inh | Smad3 FoxH1 inh | ERa SRC1 pot | ERb coact inh
Cc1ccccc1NC(=O)C1CCCN1C(=O)NC1CCCCC1 (stereo not given) | -1 | 3 | -9 | 101 | -1
CCOC(=O)CSc1nc(N2CCOCC2)c2c(c1C#N)CC(C)(C)N(C)C2 | -1 | 1 | 6 | 140 | 7
CCC(Sc1nc2cc(OC)c(OC)cc2c2nc(C)nn12)C(=O)NCc1ccco1 (stereo not given) | . | 50*[fluorescence artefact?] | -5 | 132 | 47
COc1ccc2c(c1)Cc1cc(N=[N+]([O-])c3ccc4c(c3)Cc3cc(OC)ccc3-4)ccc1-2 | . | . | 22 | . | .
Cn1c(=O)c2c(nc(Oc3ccc4c(c3)OCO4)n2Cc2ccc(Br)cc2)n(C)c1=O | . | 2 | -19 | 103 | 52*
Cc1cccc(NC(=O)c2cc(-c3ccco3)nc3ccccc23)n1 | -2 | 17 | 9 | 78 | 48
CCN(CC)S(=O)(=O)c1csc(C(=O)NCc2ccccc2)c1 | -1 | 20 | -10 | 91 | 35
O=C(NCc1ccccc1)NC1(C(=O)N2CCN(c3ccccc3)CC2)CCCCC1 | 9 | -5 | -19 | 125 | 1
C=CCn1c(SCC(=O)c2cccs2)nc2sc(C)c(C)c2c1=O | 0 | 62*[fluorescence artefact?] | -1 | 163 | 24
O=C(CSc1nnc(-c2ccccc2O)o1)N1CCc2ccccc2C1 | -3 | 23 | 2 | 239*[fluorescence artefact?] | 27
CCn1nc(C)c(NC(=O)/C=C/c2ccc(OC)c(COc3ccc(Cl)cc3Br)c2)c1C | 16 | 95*[fluorescence artefact?] | -4 | 311*[fluorescence artefact?] | 52*[fluorescence artefact?]

Source: PubChem (several laboratories)
